Columns and labels:
Experiment in all cases: DAPPL (digital affinity profiling via proximity ligation, sequencing); 10 mM Tris-HCl pH 7.5, 50 mM NaCl, 1 mM DTT, 4% glycerol, room temperature, 30 min; GST-TFs on glutathione beads, 16-mer random dsDNA library, 0.1% formaldehyde crosslink after washing; high values mean tight binding
Conditions in all cases: protein: recombinant; tags: N-terminal GST; dsDNA, one strand shown
GABPA = target: T1, GABPA (Homo sapiens, UniProt Q06546 1-454)
T1 sequence: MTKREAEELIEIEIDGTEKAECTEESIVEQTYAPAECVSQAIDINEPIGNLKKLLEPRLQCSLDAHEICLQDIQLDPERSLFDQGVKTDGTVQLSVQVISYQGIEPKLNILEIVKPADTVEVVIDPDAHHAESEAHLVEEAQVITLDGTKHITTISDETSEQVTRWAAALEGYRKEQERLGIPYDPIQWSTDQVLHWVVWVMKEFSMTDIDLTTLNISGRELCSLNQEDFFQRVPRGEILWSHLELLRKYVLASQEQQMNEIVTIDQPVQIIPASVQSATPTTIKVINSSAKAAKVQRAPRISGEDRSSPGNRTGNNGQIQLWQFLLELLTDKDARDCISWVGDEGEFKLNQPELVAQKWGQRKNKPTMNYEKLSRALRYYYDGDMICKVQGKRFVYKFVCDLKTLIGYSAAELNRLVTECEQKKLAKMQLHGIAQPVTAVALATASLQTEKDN
Summary of the method: (§1)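 Sequencing on an Illumina NextSeq500 followed washing, crosslinking with 0.1% formaldehyde, proximity ligation (BsaI/T4 ligase, 1 h, 37 °C) and PCR amplification of pools that had been incubated for 30 min at room temperature with 200 nmole of a random double-stranded 16-mer DNA library in Tris/NaCl/DTT/glycerol buffer. Each pool held DNA-barcoded human transcription factors, expressed in yeast as GST fusions and captured on glutathione beads, plus a tag-only sample. Binding signal is a hexamer's read frequency for a factor divided by its frequency in the tag-only sample.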

EHF = target: T2, EHF (Homo sapiens, UniProt Q9NZC4 1-300)
T2 sequence: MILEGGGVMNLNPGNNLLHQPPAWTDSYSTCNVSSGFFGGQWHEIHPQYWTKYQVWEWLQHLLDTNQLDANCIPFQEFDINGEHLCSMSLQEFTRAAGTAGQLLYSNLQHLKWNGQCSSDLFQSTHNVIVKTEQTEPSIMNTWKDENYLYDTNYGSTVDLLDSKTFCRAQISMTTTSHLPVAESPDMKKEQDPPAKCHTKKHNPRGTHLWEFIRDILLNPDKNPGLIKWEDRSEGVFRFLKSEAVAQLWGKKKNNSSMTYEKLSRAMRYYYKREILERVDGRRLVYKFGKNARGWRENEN
Summary of the method: as §1

ETV5 = ETV5 (Homo sapiens, UniProt P41161 1-510)
Sequence of ETV5 (P41161 whole entry): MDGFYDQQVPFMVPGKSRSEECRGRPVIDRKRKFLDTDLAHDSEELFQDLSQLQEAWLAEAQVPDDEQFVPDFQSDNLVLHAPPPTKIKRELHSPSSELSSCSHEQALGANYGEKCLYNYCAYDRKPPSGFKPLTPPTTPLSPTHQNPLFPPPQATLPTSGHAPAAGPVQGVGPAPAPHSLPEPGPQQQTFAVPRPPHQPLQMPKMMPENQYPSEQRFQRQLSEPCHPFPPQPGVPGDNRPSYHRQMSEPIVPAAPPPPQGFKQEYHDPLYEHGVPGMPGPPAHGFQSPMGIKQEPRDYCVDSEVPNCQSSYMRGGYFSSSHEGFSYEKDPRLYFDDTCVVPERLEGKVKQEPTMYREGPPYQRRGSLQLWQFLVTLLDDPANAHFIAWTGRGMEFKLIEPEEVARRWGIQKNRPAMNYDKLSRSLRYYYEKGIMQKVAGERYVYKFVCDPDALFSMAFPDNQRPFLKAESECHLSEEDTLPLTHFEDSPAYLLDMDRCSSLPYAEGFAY
Summary of the method: as §1

ELK4 = target: T3, ELK4 (Homo sapiens, UniProt P28324-2 1-405)
T3 sequence: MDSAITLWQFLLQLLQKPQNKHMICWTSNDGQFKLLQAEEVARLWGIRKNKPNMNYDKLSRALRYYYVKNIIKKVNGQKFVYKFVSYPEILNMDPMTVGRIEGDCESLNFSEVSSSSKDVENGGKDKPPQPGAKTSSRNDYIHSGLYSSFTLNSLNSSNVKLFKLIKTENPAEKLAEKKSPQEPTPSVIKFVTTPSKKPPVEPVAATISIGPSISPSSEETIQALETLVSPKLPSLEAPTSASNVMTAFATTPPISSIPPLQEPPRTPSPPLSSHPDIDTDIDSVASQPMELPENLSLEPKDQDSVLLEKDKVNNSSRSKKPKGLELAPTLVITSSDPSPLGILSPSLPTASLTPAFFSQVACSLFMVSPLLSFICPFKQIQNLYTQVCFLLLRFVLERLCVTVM
Summary of the method: as §1

ETV3 = target: T4, ETV3 (Homo sapiens, UniProt P41162-2 1-143)
T4 sequence: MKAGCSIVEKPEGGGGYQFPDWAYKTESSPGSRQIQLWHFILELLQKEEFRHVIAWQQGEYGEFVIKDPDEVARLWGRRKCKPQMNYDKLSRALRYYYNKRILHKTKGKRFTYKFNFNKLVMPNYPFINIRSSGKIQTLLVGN
Summary of the method: as §1

ERG = target: T5, ERG (Homo sapiens, UniProt P11308 1-479)
T5 sequence: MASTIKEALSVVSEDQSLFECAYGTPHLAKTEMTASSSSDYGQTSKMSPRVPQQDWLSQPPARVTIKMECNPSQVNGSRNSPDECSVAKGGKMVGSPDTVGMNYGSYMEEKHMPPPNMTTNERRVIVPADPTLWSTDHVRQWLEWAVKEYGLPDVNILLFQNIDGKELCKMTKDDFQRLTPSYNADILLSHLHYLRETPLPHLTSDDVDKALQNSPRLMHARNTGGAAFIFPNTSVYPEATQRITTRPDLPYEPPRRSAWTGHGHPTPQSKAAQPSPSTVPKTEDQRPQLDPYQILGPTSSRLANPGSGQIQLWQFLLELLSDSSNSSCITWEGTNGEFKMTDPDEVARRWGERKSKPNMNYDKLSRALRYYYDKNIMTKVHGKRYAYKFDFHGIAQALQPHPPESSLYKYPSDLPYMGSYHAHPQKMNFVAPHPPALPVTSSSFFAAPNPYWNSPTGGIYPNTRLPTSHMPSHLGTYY
Summary of the method: as §1

ELF1 = ELF1 (Homo sapiens, UniProt P32519 1-619)
Sequence of ELF1 (P32519 whole entry): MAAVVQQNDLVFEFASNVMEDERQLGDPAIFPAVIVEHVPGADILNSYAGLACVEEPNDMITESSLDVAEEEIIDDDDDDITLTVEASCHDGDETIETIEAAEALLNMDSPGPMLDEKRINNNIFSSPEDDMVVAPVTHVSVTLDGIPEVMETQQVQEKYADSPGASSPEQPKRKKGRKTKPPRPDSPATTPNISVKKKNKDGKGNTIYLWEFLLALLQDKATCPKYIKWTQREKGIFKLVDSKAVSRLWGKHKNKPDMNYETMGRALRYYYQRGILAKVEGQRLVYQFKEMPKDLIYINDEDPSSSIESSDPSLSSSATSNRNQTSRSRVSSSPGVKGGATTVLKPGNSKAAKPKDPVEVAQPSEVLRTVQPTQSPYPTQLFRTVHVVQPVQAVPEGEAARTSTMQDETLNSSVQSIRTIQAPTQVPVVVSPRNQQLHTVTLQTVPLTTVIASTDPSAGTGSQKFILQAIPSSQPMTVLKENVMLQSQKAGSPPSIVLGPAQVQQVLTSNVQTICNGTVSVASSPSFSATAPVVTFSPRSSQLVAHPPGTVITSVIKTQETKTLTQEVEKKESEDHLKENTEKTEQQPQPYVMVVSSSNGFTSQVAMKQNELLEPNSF
Summary of the method: as §1

SPIB = SPIB (Homo sapiens, UniProt Q01892 1-262)
Sequence of SPIB (Q01892 whole entry): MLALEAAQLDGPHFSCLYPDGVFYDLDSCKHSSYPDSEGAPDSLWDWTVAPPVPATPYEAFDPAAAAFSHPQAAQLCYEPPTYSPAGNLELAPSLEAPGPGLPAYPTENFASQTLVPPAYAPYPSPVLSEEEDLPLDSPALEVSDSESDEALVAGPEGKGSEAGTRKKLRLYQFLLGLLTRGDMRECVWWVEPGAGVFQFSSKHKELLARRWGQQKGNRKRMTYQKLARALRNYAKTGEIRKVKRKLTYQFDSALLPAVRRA
Summary of the method: as §1

FEV = target: T6, FEV (Homo sapiens, UniProt Q99581 1-238)
T6 sequence: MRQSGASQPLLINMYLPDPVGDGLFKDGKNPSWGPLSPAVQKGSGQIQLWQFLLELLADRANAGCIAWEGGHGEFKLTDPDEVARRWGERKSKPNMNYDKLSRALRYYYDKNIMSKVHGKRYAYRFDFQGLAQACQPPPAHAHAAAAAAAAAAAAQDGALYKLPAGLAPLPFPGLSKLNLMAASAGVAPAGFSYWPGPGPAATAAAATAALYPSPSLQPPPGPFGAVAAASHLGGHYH
Summary of the method: as §1

ELF4 = ELF4 (Homo sapiens, UniProt Q99607 1-663)
Sequence of ELF4 (Q99607 whole entry): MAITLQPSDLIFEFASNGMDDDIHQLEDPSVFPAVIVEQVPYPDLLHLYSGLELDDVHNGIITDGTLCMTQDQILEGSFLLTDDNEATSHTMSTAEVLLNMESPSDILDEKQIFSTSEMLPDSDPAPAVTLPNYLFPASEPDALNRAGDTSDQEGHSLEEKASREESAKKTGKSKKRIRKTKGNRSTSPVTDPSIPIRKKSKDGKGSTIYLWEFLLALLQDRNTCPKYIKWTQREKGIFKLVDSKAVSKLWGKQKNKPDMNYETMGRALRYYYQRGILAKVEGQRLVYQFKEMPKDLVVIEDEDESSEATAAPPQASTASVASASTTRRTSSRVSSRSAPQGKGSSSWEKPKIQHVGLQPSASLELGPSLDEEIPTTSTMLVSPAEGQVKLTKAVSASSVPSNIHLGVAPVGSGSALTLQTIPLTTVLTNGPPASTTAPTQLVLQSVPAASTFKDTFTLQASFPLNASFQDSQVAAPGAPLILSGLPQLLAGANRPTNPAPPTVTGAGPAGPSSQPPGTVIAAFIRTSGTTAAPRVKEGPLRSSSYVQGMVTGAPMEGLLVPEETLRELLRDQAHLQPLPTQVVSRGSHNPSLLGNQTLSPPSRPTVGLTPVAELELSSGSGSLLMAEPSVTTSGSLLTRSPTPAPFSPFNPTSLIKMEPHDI
Summary of the method: as §1

ETV2 = target: T7, ETV2 (Homo sapiens, UniProt O00321 1-342)
T7 sequence: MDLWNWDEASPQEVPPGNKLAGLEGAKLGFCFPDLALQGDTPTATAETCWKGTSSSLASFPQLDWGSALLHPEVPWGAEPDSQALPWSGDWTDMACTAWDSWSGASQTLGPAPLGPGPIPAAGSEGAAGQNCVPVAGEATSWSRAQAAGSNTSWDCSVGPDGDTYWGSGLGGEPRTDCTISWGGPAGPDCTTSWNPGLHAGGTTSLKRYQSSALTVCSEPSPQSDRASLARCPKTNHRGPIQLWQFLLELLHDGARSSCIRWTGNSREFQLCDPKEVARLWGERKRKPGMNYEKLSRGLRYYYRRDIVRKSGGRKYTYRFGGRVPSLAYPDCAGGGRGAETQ
Summary of the method: as §1

ELF3 = target: T8, ELF3 (Homo sapiens, UniProt P78545 1-371)
T8 sequence: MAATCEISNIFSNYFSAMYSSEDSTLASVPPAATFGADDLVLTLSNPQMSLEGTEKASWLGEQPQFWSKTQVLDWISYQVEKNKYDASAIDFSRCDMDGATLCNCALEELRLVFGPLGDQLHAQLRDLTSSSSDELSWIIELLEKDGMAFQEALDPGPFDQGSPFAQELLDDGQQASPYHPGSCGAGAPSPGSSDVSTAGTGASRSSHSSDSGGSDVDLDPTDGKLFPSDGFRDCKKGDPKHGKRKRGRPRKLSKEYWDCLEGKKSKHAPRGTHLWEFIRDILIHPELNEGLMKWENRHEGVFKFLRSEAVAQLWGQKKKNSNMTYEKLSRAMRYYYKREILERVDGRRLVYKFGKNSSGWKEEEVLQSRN
Summary of the method: as §1

ETV1 = ETV1 (Homo sapiens, UniProt P50549 1-477)
Sequence of ETV1 (P50549 whole entry): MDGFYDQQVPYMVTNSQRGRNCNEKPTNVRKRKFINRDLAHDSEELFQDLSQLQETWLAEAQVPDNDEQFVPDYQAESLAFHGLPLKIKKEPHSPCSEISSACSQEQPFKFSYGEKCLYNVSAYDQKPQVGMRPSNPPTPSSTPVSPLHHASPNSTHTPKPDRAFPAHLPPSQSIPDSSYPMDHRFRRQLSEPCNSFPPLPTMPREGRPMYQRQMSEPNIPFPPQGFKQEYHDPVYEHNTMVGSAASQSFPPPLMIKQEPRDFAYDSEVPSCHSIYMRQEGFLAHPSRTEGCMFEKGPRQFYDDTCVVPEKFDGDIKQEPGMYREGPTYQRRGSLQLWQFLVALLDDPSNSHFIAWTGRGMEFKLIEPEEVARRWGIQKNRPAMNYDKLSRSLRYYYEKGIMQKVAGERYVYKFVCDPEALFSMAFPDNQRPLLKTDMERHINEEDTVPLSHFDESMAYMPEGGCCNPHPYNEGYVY
Summary of the method: as §1

ERF = target: T9, ERF (Homo sapiens, UniProt P50548 1-548)
T9 sequence: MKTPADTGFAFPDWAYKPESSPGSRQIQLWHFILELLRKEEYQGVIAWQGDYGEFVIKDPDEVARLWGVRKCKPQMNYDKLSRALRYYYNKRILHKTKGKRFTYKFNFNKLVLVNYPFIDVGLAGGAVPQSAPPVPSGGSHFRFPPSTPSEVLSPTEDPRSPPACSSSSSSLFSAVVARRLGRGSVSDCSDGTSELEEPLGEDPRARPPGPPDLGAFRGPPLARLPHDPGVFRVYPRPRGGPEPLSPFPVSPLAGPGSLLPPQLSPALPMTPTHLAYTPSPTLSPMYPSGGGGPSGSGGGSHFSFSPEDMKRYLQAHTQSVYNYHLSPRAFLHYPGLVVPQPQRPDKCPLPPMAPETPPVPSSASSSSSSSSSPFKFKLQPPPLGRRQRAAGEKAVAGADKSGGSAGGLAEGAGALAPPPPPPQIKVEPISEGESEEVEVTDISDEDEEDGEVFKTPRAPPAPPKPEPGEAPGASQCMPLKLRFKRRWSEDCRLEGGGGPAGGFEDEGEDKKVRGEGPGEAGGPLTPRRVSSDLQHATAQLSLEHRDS
Summary of the method: as §1

ETV3L = target: T10, ETV3L (Homo sapiens, UniProt Q6ZN32 1-361)
T10 sequence: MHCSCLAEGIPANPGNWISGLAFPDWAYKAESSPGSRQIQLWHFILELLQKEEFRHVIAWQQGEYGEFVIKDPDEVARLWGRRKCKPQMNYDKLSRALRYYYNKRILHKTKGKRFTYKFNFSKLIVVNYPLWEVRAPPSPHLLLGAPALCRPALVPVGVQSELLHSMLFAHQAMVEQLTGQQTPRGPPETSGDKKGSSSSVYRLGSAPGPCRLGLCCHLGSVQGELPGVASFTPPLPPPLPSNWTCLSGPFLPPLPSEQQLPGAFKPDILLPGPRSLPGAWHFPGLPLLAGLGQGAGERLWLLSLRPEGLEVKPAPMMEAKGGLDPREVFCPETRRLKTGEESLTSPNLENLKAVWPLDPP
Summary of the method: as §1

SPDEF = target: T11, SPDEF (Homo sapiens, UniProt O95238 1-335)
T11 sequence: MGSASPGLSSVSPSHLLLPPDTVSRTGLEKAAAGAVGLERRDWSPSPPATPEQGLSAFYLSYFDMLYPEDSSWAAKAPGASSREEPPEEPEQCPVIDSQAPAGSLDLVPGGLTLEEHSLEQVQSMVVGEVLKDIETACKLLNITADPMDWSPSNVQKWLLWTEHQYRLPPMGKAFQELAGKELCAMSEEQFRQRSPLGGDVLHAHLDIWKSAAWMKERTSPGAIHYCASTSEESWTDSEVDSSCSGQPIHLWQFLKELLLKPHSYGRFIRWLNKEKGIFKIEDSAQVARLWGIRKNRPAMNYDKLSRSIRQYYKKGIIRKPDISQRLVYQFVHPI
Summary of the method: as §1

ETV7 = target: T12, ETV7 (Homo sapiens, UniProt Q9Y603 1-341)
T12 sequence: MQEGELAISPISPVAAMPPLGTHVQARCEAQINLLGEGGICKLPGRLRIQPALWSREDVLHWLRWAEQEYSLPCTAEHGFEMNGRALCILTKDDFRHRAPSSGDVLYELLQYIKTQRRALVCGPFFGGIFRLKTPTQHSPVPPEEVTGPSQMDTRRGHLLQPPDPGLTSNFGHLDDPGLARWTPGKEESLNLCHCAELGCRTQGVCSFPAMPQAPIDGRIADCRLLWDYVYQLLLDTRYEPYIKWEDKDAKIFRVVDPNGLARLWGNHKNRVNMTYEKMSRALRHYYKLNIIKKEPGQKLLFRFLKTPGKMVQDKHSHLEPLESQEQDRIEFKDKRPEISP
Summary of the method: as §1

Row | Sequence | binding signal (GABPA) | binding signal (EHF) | binding signal (ETV5) | binding signal (ELK4) | binding signal (ETV3) | binding signal (ERG) | binding signal (ELF1) | binding signal (SPIB) | binding signal (FEV) | binding signal (ELF4) | binding signal (ETV2) | binding signal (ELF3) | binding signal (ETV1) | binding signal (ERF) | binding signal (ETV3L) | binding signal (SPDEF) | binding signal (ETV7)
1 | GACTTA | 1.03 fold enrichment (6-mer frequency, TF over GST control) | 1.04 fold enrichment (6-mer frequency, TF over GST control) | 1.01 fold enrichment (6-mer frequency, TF over GST control) | 1 fold enrichment (6-mer frequency, TF over GST control) | 1.02 fold enrichment (6-mer frequency, TF over GST control) | – | – | – | – | – | – | – | – | – | – | – | –
2 | ACTGGA | 1.12 fold enrichment (6-mer frequency, TF over GST control) | 1.02 fold enrichment (6-mer frequency, TF over GST control) | 1.09 fold enrichment (6-mer frequency, TF over GST control) | – | 1.05 fold enrichment (6-mer frequency, TF over GST control) | 1.08 fold enrichment (6-mer frequency, TF over GST control) | 1.03 fold enrichment (6-mer frequency, TF over GST control) | 1.03 fold enrichment (6-mer frequency, TF over GST control) | 1 fold enrichment (6-mer frequency, TF over GST control) | 1.1 fold enrichment (6-mer frequency, TF over GST control) | 1.17 fold enrichment (6-mer frequency, TF over GST control) | 1.1 fold enrichment (6-mer frequency, TF over GST control) | 1.06 fold enrichment (6-mer frequency, TF over GST control) | 1.03 fold enrichment (6-mer frequency, TF over GST control) | 1.02 fold enrichment (6-mer frequency, TF over GST control) | 1.02 fold enrichment (6-mer frequency, TF over GST control) | 1.01 fold enrichment (6-mer frequency, TF over GST control)

From PMC7862700, “An all-to-all approach to the identification of sequence-specific readers for epigenetic DNA modifications on cytosine”
